Assay results taken from PubChem BioAssay (NCI).
This is part of a sample that, as a whole, favours compounds with a hit. Of some 83,000 tested, about 20% had one in any assay.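 Each cell line was grown in a 96-well plate and treated with one concentration of compound for 48 hours. Values below 10 were considered active.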 The source made the active and inactive calls.

How the values were obtained:
Assay in all cases: NCI-60 one-dose screen, 48 h (100 = growth as untreated, 0 = no growth, -100 = all killed)
Conditions in all cases: 10 µM unless noted
[1] = system: T-47D breast
[2] = system: BT-549 breast
[3] = system: MDA-MB-435 melanoma
[4] = system: SW-620 colon
[5] = system: MCF7 breast
[6] = system: HCT-116 colon
[7] = system: HCC-2998 colon
[8] = system: KM12 colon

Measured: growth

CC1Cc2c(N(C)C)ncnc2N(C)c2ccc(Cl)cc21 (stereo not given)
inactive: [1] 37.1% | [2] 24.6% | [4] 17.9% | [5] 15.2% | [6] 16.9% | [7] 50.1% | [8] 23.6%
active: [3] -32.2%

CCn1cc(C(=O)O)c(=O)c2cc(F)c(N3CCN(S(=O)(=O)c4ccc(Cl)cc4Cl)CC3)cc21
active: [1] 1.7% | [2] -4.59% | [6] 6.37% | [8] 9.4%
inactive: [3] 12.8% | [4] 16.4% | [5] 89.2% | [7] 30.6%

Cc1ccc(S(=O)(=O)NCCCNc2nccc(-c3c(-c4ccccc4)nc4sccn34)n2)cc1
inactive: [1] 39.9% | [2] 38.9% | [3] 34% | [4] 58.1% | [5] 42.8% | [6] 15.2% | [7] 93.9% | [8] 18.6%

O=C1C2=C(C(=O)c3c(O)ccc(O)c31)N(c1cccnc1)Cc1ccccc1O2
active: [1] -28.4% | [2] -54.1% | [3] -14.2% | [4] -45.9% | [5] -18% | [6] -71% | [7] -31.2% | [8] -4.03%

CN=S(=O)(NC(=O)c1ccc(Cl)cc1Cl)c1ccc(Br)s1 (stereo not given)
inactive: [1] 95.8% | [2] 103% | [3] 97.6% | [4] 98.8% | [5] 101% | [6] 102% | [7] 111% | [8] 110%

CC(=O)Oc1cccc(OC(C)=O)c1OC(C)=O
inactive: [1] 97.1% | [2] 94.3% | [3] 94.6% | [4] 114% | [5] 88.7% | [6] 89.5% | [7] 92.1% | [8] 105%

C=CCOc1ccc(/C(O)=C2\C(=O)C(=O)N(c3nccs3)C2c2ccccc2F)cc1 (stereo not given)
inactive: [1] 100% | [2] 113% | [3] 94% | [4] 103% | [5] 112% | [6] 95.4% | [7] 107% | [8] 89.4%

CCNC(=O)C1CCCN1C(=O)C(CCCN=C(N)N)NC(=O)C(CC(C)C)NC(=O)C(CC(C)C)NC(=O)C(Cc1ccc(O)cc1)NC(=O)C(CO)NC(=O)C(Cc1c[nH]c2ccccc12)NC(=O)C(Cc1cnc[nH]1)NC(=O)C1CCC(=O)N1 (stereo not given)
inactive: [1] 104% | [2] 113% | [3] 105% | [4] 89.4% | [5] 86.1% | [6] 95.2% | [7] 94.4% | [8] 104%

CC(C)CCN(CCCNc1c2c(nc3ccccc13)CCCC2)CCC(C)C
inactive: [1] 98.8% | [2] 91.3% | [3] 89.3% | [4] 79.9% | [5] 69.9% | [6] 63.7% | [7] 69.7% | [8] 105%

COc1ccc(S(=O)(=O)N2CCN(c3cc4c(cc3F)c(=O)c(C(=O)O)cn4C3CC3)CC2)c(OC)c1
inactive: [1] 75% | [2] 95% | [3] 97.7% | [4] 105% | [5] 98.4% | [6] 102% | [7] 118% | [8] 91.1%

CCn1cc(C2NC(=O)c3cc(F)ccc3N2)c2cccc(Cl)c21 (stereo not given)
active: [3] -31.7% | [6] 8.12% | [7] 7.64%
inactive: [1] 58.3% | [2] 26.9% | [4] 20.8% | [5] 15.5% | [8] 19.2%

COc1ccc(-c2nnc(COc3ccc(NS(=O)(=O)c4ccc(OC)cc4)cc3F)o2)cc1
inactive: [1] 31.6% | [2] 84.7% | [3] 81.4% | [4] 94.3% | [5] 69.5% | [6] 67.2% | [7] 93.1% | [8] 73.4%

O=S(=O)(NCCNc1cc(-c2cn(-c3ccccc3)nc2-c2ccccc2)ccn1)c1ccc(F)cc1
inactive: [1] 50.5% | [2] 94.8% | [3] 83.9% | [4] 95.4% | [5] 86.3% | [6] 79.4% | [7] 102% | [8] 87.3%

NC(=O)c1ccc2c(c1)OCO2
inactive: [1] 111% | [2] 110% | [3] 100% | [4] 98% | [5] 95.6% | [6] 101% | [7] 100% | [8] 103%

CC(C)(C)OC(=O)N1C/C(=C\c2cccs2)C(=O)/C(=C/c2cccs2)C1
inactive: [1] 82.5% | [2] 97.6% | [3] 99.7% | [4] 84.5% | [5] 39.1% | [6] 63.5% | [7] 106% | [8] 97.2%

CCCCC(N)(C(=O)O)C1CCCC1 (stereo not given)
inactive: [1] 110% | [2] 103% | [3] 104% | [4] 105% | [5] 91.4% | [6] 101% | [7] 112% | [8] 113%

Cc1ccc2nc(-c3c(N)n[nH]c3CCCO)[nH]c(=O)c2c1
inactive: [1] 111% | [2] 104% | [3] 110% | [4] 101% | [5] 94.5% | [6] 109% | [7] 111% | [8] 111%

OC1CC2c3ccccc3C1c1ccccc12 (stereo not given)
inactive: [1] 111% | [2] 108% | [3] 107% | [4] 108% | [5] 98.8% | [6] 103% | [7] 108% | [8] 107%

Clc1ccc2c(c1)NC1(CCSc3ccccc31)n1nccc1-2 (stereo not given)
inactive: [1] 101% | [2] 97.4% | [3] 110% | [4] 102% | [5] 102% | [6] 89.4% | [7] 97.3% | [8] 102%

COc1cc(NS(C)(=O)=O)ccc1Nc1c2ccc([N+](=O)[O-])cc2nc2c(C)cccc12
inactive: [2] 27% | [3] 27.2% | [4] 18.8% | [5] 15.6% | [6] 22.9%
active: [1] 1.78% | [7] -1.86% | [8] -29.1%

CC(Br)C(OC(=O)c1ccccc1Cl)c1cc2c(cc1Br)OCO2 (stereo not given)
inactive: [1] 74.9% | [2] 109% | [3] 75.3% | [4] 84.6% | [5] 95.2% | [6] 66.6% | [7] 90.7% | [8] 89%

COc1ccc(Cn2cc(COc3cc(/C=C/C(=O)c4cc(OC)c(OC)c(OC)c4)ccc3OC)nn2)cc1
inactive: [1] 65.4% | [2] 30.8% | [3] 12.5% | [4] 19.8% | [5] 21.3% | [6] 17.9% | [7] 110% | [8] 15.8%

CCNCc1ccncc1
inactive: [1] 96.9% | [2] 114% | [3] 95.6% | [4] 100% | [5] 96.6% | [6] 104% | [7] 99.5% | [8] 106%

COc1ccc(C2CC(c3cccs3)=NN2c2ccc(S(=O)(=O)NC(=O)NCc3cccc(OC)c3)cc2)cc1 (stereo not given)
inactive: [1] 85.7% | [2] 116% | [3] 52.3% | [4] 107% | [5] 99% | [6] 98.8% | [7] 111% | [8] 98.5%

Cc1cc2c(c(=O)o1)C(c1ccc(OC(=O)N3CCOCC3)cc1)C(C#N)=C(N)O2 (stereo not given)
inactive: [1] 102% | [2] 104% | [3] 105% | [4] 108% | [5] 98% | [6] 104% | [7] 99.4% | [8] 105%

CCSc1nnc(NC(=O)Cc2ccc(Cl)cc2)s1
inactive: [1] 96.2% | [2] 109% | [3] 98.9% | [4] 109% | [5] 101% | [6] 105% | [7] 84.9% | [8] 96.9%

COC(=O)CCCCCN=Cc1c(O)c(O)c(C(C)C)c2cc(C)c(-c3c(C)cc4c(C(C)C)c(O)c(O)c(C=NCCCCCC(=O)OC)c4c3O)c(O)c12
active: [6] 9.82%
inactive: [1] 11.8% | [2] 35.1% | [3] 21.1% | [4] 20.2% | [5] 12.9% | [7] 30.2% | [8] 19.7%

C[N+](C)(C)c1ccc(CC2c3ccccc3-c3ccccc32)cc1
inactive: [1] 51.1% | [2] 59.2% | [3] 90.4% | [4] 86.2% | [5] 84.1% | [6] 73.3% | [7] 88.8% | [8] 77%

Cc1nc(Nc2cccnc2)sc1C(=O)/C=C/c1ccc(Cl)cc1
inactive: [1] 24.8% | [2] 15.2% | [5] 13.2% | [6] 26.8% | [7] 84.8% | [8] 12.9%
active: [3] 5.05% | [4] 6.92%

COc1ccc(C(=O)c2cc(OC)c(OC)c(OC)c2)cc1/C=C/C(=O)c1ccc2c(c1)OCO2
inactive: [1] 33.1% | [3] 21.6% | [5] 19.8% | [7] 27.3%
active: [2] -10.4% | [4] -35.4% | [6] -78.6% | [8] -12%
